Compounds with a hit are over-represented: about 2.4% of the library has one in this group of screens.
Cruzain inh noDet = inhibitors of Trypanosoma cruzi cruzain without detergent | P25779 | Potency, µM, for the others: max response, negative = inhibition, most hits filed as inhibitors | purified cruzain, Z-FR-AMC fluorescence, no detergent | 200,000 compounds, 2.3% hits;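 note: plate controls were enzyme without inhibitor for no effect and buffer without enzyme for full effect; nearly all actives have a fitted effect of over 40% in size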
Target sequence (P25779 123-467 limits assumed): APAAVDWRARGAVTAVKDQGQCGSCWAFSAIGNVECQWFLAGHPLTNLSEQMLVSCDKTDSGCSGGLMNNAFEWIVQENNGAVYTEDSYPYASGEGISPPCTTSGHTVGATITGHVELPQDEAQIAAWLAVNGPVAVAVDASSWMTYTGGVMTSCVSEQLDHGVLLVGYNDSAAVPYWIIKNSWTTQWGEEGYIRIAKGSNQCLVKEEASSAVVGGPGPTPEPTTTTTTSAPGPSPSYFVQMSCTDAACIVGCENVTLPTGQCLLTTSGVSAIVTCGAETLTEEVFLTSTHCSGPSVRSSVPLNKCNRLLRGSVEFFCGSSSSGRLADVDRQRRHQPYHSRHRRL
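Detergent-free condition (0.00005% Triton X-100) in acetate buffer pH 5.5 with DTT. 1.5 nM enzyme and compound were pre-mixed 15 min, then 2 uM Z-FR-AMC substrate added; reaction progress from fluorescence change between first and third reads (60 s).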
Cruzain Triton = blocks cruzain activity in presence of Triton detergent; purified cruzain, Z-FR-AMC fluorescence, 0.01% Triton; Potency, µM, inactives show max response, negative = inhibition, hits mostly inhibitors; 200,000 compounds, 0.43% hits; P25779;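 note: plate controls were neutral wells for no effect and buffer without enzyme for full effect; nearly all actives have a fitted effect of over 40% in size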
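Detergent-containing run (0.01% Triton X-100) in acetate buffer pH 5.5 with 5 mM DTT: enzyme at 1.5 nM final, 15 min compound preincubation at room temperature, then 2 uM Z-FR-AMC substrate. Activity taken as 60 s fluorescence increase at 360/450 nm.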
The depositor's hits bear a star. Calls come from the whole dose curve; as a rule, active = well fitted curve in the direction sought with a large enough effect; inconclusive = small, poorly fitted or top-dose-only effect, or another doubt; inactive = no such curve, though single readings can be large; an effect the other way counts as inactive or inconclusive. Potency is the fitted concentration of half-maximal effect.

What do the screens show for `Cc1ccc(NC(=O)Nc2nnc(CSCCOc3ccc(Cl)cc3)s2)cc1`?
Cruzain inh noDet: 7.94µM*; Cruzain Triton: 0.0%

What do the screens show for `Cc1ccc(N=Nc2c(O)c(S(=O)(=O)O)cc3cc(S(=O)(=O)O)ccc23)c(C)c1`?
Cruzain inh noDet: -8.9%; Cruzain Triton: -2.2%

What do the screens show for `CC(=O)N1CCc2c(sc3c2c(=O)n(CCc2ccccc2)c(=O)n3Cc2cccc(C)c2)C1`?
Cruzain inh noDet: inconclusive; Cruzain Triton: -3.4%

How did Cc1ccc(N/N=C(/Sc2nnnn2-c2ccccc2)C(=O)c2ccccc2)cc1 do in these assays?
Cruzain inh noDet: 31.6µM*; Cruzain Triton: -5.2%

Results for Cc1ccccc1NC(=O)c1ccc2c(c1)c(C)c(C)n2Cc1ccccc1 ?
Cruzain inh noDet: -20.4%; Cruzain Triton: 0.2%

How did O=C(O)c1ccc(NC(=O)c2cc3ccccc3o2)cc1 do in these assays?
Cruzain inh noDet: -4.8%; Cruzain Triton: -6.1%

Results for O=C(NCCCCc1ccccc1)c1nn(-c2ccccc2)nc1CO ?
Cruzain inh noDet: 12.9%; Cruzain Triton: -4.7%

How did COc1ccccc1NC(=O)Cn1c(=O)n(CCc2ccccc2)c(=O)c2c3c(sc21)CN(C(C)=O)CC3 do in these assays?
Cruzain inh noDet: inconclusive; Cruzain Triton: -4.1%

How did CCC(C(=O)Nc1ccc(C)c(C)c1)n1c(=O)c(C(F)(F)F)nc2ccccc21 (configuration not stated) do in these assays?
Cruzain inh noDet: 1.1%; Cruzain Triton: 3.8%

Results for CCOC(=O)c1cc(S(=O)(=O)Nc2ccccc2)[nH]n1 ?
Cruzain inh noDet: 5.9%; Cruzain Triton: 1.9%

What do the screens show for `COc1cc(/C=c2\sc3n(c2=O)C(c2ccccc2)C(c2ccccc2)=NN=3)ccc1O` (configuration not stated)?
Cruzain inh noDet: 15.8µM*; Cruzain Triton: 5.4%

How did O=c1c(C(c2ccccc2)c2c(O)sc3ccccc3c2=O)c(O)sc2ccccc12 do in these assays?
Cruzain inh noDet: inconclusive; Cruzain Triton: 25.1µM*

Results for CC(=O)OCC1OC(Oc2cc(OC(C)=O)c3c(=O)cc(-c4ccc(OC(C)=O)c(OC(C)=O)c4)oc3c2)C(OC(C)=O)C(OC(C)=O)C1OC(C)=O (configuration not stated) ?
Cruzain inh noDet: inconclusive; Cruzain Triton: 0.6%

What do the screens show for `CCOC(=O)c1ccc(NC(=O)C2CCN(C(=O)N3CC(C)Oc4ccc(C)cc43)CC2)cc1` (configuration not stated)?
Cruzain inh noDet: -3.5%; Cruzain Triton: -1.7%

What do the screens show for `CCCCNC(=O)CCn1c(=O)c2cccn2c2ccc(F)cc21`?
Cruzain inh noDet: 16.6%; Cruzain Triton: -3.5%

What do the screens show for `O=[N+]([O-])c1cc(-c2nc(-c3ccccc3)no2)ccc1N1CCN(c2ccccc2)CC1`?
Cruzain inh noDet: 4.6%; Cruzain Triton: -3.2%

How did CN(C)c1ccc(CNC(=O)CCn2cccn2)cc1 do in these assays?
Cruzain inh noDet: -14.2%; Cruzain Triton: -2.1%

How did Cc1ccc(-c2csc(=Nc3ccccc3)n2Cc2ccc3c(c2)OCO3)cc1 do in these assays?
Cruzain inh noDet: inconclusive; Cruzain Triton: -4.5%

How did COc1ccc(Oc2ncc3nc(-c4ccc(F)cc4)c(=O)n(Cc4cccs4)c3n2)cc1 do in these assays?
Cruzain inh noDet: -7.0%; Cruzain Triton: 4.7%

What do the screens show for `Cc1cc(C)c2nc(NNC(=O)c3cc(-c4cccs4)nc4ccccc34)sc2c1`?
Cruzain inh noDet: inconclusive; Cruzain Triton: 1.8%

How did C/C(=N\NC(=O)c1ccc(C)cc1C)c1ccc2c(c1)Nc1ccccc1S2 do in these assays?
Cruzain inh noDet: inconclusive; Cruzain Triton: -1.5%

What do the screens show for `C=CCNC(=O)c1cc2c(=O)n3cc(C)ccc3nc2nc1NCC1CCCO1` (configuration not stated)?
Cruzain inh noDet: inconclusive; Cruzain Triton: 22.4µM*

What do the screens show for `O=c1cc(CSc2nnnn2-c2ccccc2)nc2nc[nH]n12`?
Cruzain inh noDet: -3.1%; Cruzain Triton: 1.0%

What do the screens show for `Cc1noc(NC(=O)Nc2ccccc2F)c1C#N`?
Cruzain inh noDet: 3.9%; Cruzain Triton: 2.6%

How did O=S(=O)(c1ccc(F)cc1)N1CCN(c2nc(-c3ccc(F)cc3)cs2)CC1 do in these assays?
Cruzain inh noDet: 10µM*; Cruzain Triton: -0.6%

Results for CC1=C(C(=O)Nc2cccnc2)C(c2ccccc2)n2nc(SCc3ccccc3F)nc2N1 (configuration not stated) ?
Cruzain inh noDet: 9.6%; Cruzain Triton: 4.1%

How did C/C(=N\N=C(/N)SC1CC(=O)N(c2ccc(Br)cc2)C1=O)c1cccs1 (configuration not stated) do in these assays?
Cruzain inh noDet: inconclusive; Cruzain Triton: -7.6%

How did CC(=O)c1cccc(NC(=O)c2ccc3nc(C(C)C)oc3c2)c1 do in these assays?
Cruzain inh noDet: -3.0%; Cruzain Triton: -4.3%

How did CCc1cccc(NC(=O)C(Cc2ccccc2)NS(=O)(=O)c2cccs2)c1 (configuration not stated) do in these assays?
Cruzain inh noDet: 3.4%; Cruzain Triton: -9.7%

Results for COc1ccc(OC)c(NS(=O)(=O)c2cc3c(cc2Cl)N(C(C)=O)CCO3)c1 ?
Cruzain inh noDet: -8.7%; Cruzain Triton: -6.4%

Results for CCCCn1c2ccc(F)cc2c2nnc(SCCN(CC)CC)nc21 ?
Cruzain inh noDet: 20µM*; Cruzain Triton: 15.8µM*

How did O=C(/C=C/c1ccccc1)NC(NC(=S)Nc1cccc(Cl)c1)C(Cl)(Cl)Cl (configuration not stated) do in these assays?
Cruzain inh noDet: inconclusive; Cruzain Triton: -0.6%

Results for O=C(C#Cc1ccccc1)c1cccc([N+](=O)[O-])c1 ?
Cruzain inh noDet: -15.6%; Cruzain Triton: 12.6µM*

What do the screens show for `COc1ccc(Br)c2c1-c1nc(NC(=O)c3cccc(C)c3)sc1C2`?
Cruzain inh noDet: 6.31µM*; Cruzain Triton: -2.4%

What do the screens show for `CCN(C(=O)CSc1nc2ccccc2n1CC(=O)Nc1ccc(F)cc1F)c1ccccc1`?
Cruzain inh noDet: inconclusive; Cruzain Triton: -3.3%

Results for Cc1ccc(C2=CC(c3cccs3)n3nnnc3N2)cc1 (configuration not stated) ?
Cruzain inh noDet: 15.8µM*; Cruzain Triton: 4.9%

What do the screens show for `CCn1c(C(=O)N2CCC(C(=O)N3CCN(c4ccc(OC)cc4)CC3)CC2)cc2sccc21`?
Cruzain inh noDet: inconclusive; Cruzain Triton: -6.2%

How did COc1ccc(N=C2C(=Nc3ccc(OC)cc3)N(c3ccc(OC)cc3)C(=S)N2C(=O)c2ccc(OC)cc2)cc1 do in these assays?
Cruzain inh noDet: 5.01µM*; Cruzain Triton: -4.7%

What do the screens show for `COCCNC(=O)C1CCC(CNS(=O)(=O)c2ccc3c(c2)CC(C)N3C(C)=O)CC1` (configuration not stated)?
Cruzain inh noDet: -3.5%; Cruzain Triton: 1.2%

How did CCS(=O)(=O)c1ncc(N(Cc2ccccc2)Cc2ccco2)c(C(=O)Nc2ccc(C)c(C)c2)n1 do in these assays?
Cruzain inh noDet: inconclusive; Cruzain Triton: -3.4%

Results for COc1ccc(-c2csc(NC(=O)c3cc(-c4cccs4)nc4ccccc34)n2)c(OC)c1 ?
Cruzain inh noDet: 5.01µM*; Cruzain Triton: 1.9%

Results for O=C(Nc1ccc(Cl)cc1Cl)c1cc(S(=O)(=O)N2CCCCCC2)ccc1F ?
Cruzain inh noDet: -11.4%; Cruzain Triton: 1.4%

How did O=C(CCc1ccccc1)NC(NC(=S)Nc1cccc(Cl)c1)C(Cl)(Cl)Cl (configuration not stated) do in these assays?
Cruzain inh noDet: 7.94µM*; Cruzain Triton: -0.9%

What do the screens show for `O=C(NC(=S)Nc1ccc(N2CCCCC2)cc1)c1ccc2c(c1)OCCO2`?
Cruzain inh noDet: 25.1µM*; Cruzain Triton: -4.1%

What do the screens show for `S=C(NCc1ccc2[nH]c3c(c2c1)CCCC3)Nc1ccccc1`?
Cruzain inh noDet: 31.6µM*; Cruzain Triton: -9.9%

Results for Cc1cccc(C)c1NC(=O)COc1cccc(/C=N/NC(=O)C(=O)NCc2ccccc2)c1 ?
Cruzain inh noDet: 25.1µM*; Cruzain Triton: 6.7%

What do the screens show for `Nn1cnc2sc3c(c2c1=O)CCC3`?
Cruzain inh noDet: 0.6%; Cruzain Triton: 0.0%

Screening data from PubChem.
